Laboratory results from PubChem BioAssay AID1159580 (chemical genetic matrix, 2015).
Hit rate of the full screen: of about 5,500 compounds, about 2,000 (36%) were called active. Not shown: some 18% with an inconclusive outcome. Rule as the data show it: active = normalized growth mostly below about 0.91 (no sharp cut-off); inconclusive = no clear call, values can overlap the other calls; inactive = mostly above about 0.92. The list shows a part of the results.

Assay: chemical genetic growth profiling, strain panel (AID 1159580);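 also: tested at 20 µM; growth read once vehicle control cultures reached saturation at 30 °C; 1 = growth at the plate median or of vehicle wells; lower values mean less growth of the strain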
Details: S. cerevisiae deletion strains, growth OD
[1] = locus YHR030C, strain SLT2, hits give low values
[2] = locus YJL095W, strain BCK1, hits give low values

Measured: normalized growth

COC1C(O)C(C)OC(O[C@H]2CC[C@]3(C=O)C4C(CC[C@]3(O)C2)[C@@]2(O)CC[C@H](C3=CC(=O)OC3)[C@@]2(C)C[C@H]4O)C1O (stereo partly drawn)
inactive: [1] 1.07 | locus YHR079C, strain IRE1, hits give low values 1.08 | [2] 1.04 | locus YJR066W, strain TOR1, hits give low values 0.979 | locus YLR113W, strain HOG1, hits give low values 0.968 | locus YNL183C, strain NPR1, hits give low values 0.988 | locus YOR231W, strain MKK1, hits give low values 1.01 | locus YPL256C, strain CLN2, hits give low values 1.12

CC12CCC3C(CCC4(O)CC(O)CCC34/C=N/NC(N)=O)C1(O)CCC2C1=CC(=O)OC1 (stereo not drawn)
inactive: locus YBR021W, strain FUR4, hits give low values 1.05 | locus YBR229C, strain ROT2, hits give low values 1.02 | locus YCL029C, strain bik1, hits give low values 0.999 | locus YDL035C, strain GPR1, hits give low values 1.05 | locus YDL074C, strain BRE1, hits give low values 1.05 | locus YDL101C, strain DUN1, hits give low values 1.01 | locus YDL185W, strain tfp1, hits give low values 0.998 | locus YDL192W, strain arf1, hits give low values 1.01 | locus YDR101C, strain arx1, hits give low values 1.01 | locus YDR162C, strain NBP2, hits give low values 1.02 | locus YDR318W, strain mcm21, hits give low values 0.985 | locus YDR388W, hits give low values 0.985 | locus YDR502C, strain sam2, hits give low values 0.974 | locus YER110C, hits give low values 0.963 | locus YER155C, strain BEM2, hits give low values 1 | locus YER167W, strain BCK2, hits give low values 1.02 | locus YGL078C, strain dbp3, hits give low values 0.983 | locus YGL086W, strain mad1, hits give low values 0.991 | locus YGL248W, strain PDE1, hits give low values 1 | locus YGR078C, strain PAC10, hits give low values 0.991 | locus YGR135W, strain pre9, hits give low values 0.957 | locus YGR252W, strain gcn5, hits give low values 0.98 | [1] 1.01 | locus YHR079C, strain IRE1 (second series), hits give low values 0.988 | locus YHR094C, strain hxt1, hits give low values 0.979 | locus YHR129C, strain ARP1, hits give low values 1.01 | locus YHR200W, strain rpn10, hits give low values 0.994 | locus YIL066C, strain RNR3, hits give low values 1.04 | locus YIL073C, strain SPO22, hits give low values 1.01 | locus YIL125W, strain kgd1, hits give low values 0.992 | locus YIR030C, strain dcg1, hits give low values 0.994 | [2] 1 | locus YJL134W, strain LCB3, hits give low values 1.01 | locus YJL168C, strain set2, hits give low values 0.991 | locus YJL187C, strain SWE1 (second series), hits give low values 0.999 | locus YKL009W, strain mrt4, hits give low values 1.03 | locus YKL068W, hits give low values 0.987 | locus YKL085W, strain MDH1 (second series), hits give low values 0.994 | locus YKL085W, strain MDH1, hits give low values 0.994 | locus YKR001C, strain vps1, hits give low values 0.996 | locus YLR039C, strain RIC1, hits give low values 1.06 | locus YLR058C, strain SHM2, hits give low values 1.02 | locus YLR102C, strain apc9, hits give low values 0.985 | locus YLR262C, strain YPT6, hits give low values 1.05 | locus YLR268W, strain sec22, hits give low values 1.02 | locus YLR371W, strain rom2, hits give low values 0.994 | locus YLR418C, strain cdc73, hits give low values 0.975 | locus YML016C, strain PPZ1, hits give low values 1.02 | locus YML032C, strain rad52, hits give low values 1 | locus YML124C, strain tub3, hits give low values 0.986 | locus YMR078C, strain ctf18, hits give low values 0.981 | locus YMR223W, strain ubp8, hits give low values 0.975 | locus YMR307W, strain GAS1, hits give low values 1.08 | locus YNL067W, strain RPL9B, hits give low values 0.986 | locus YNL153C, strain GIM3, hits give low values 0.991 | locus YNL233W, strain BNI4, hits give low values 0.987 | locus YNL250W, strain rad50, hits give low values 0.985 | locus YNL271C, strain bni1, hits give low values 0.994 | locus YNL298W, strain CLA4, hits give low values 0.983 | locus YNL307C, strain MCK1, hits give low values 0.986 | locus YNR052C, strain pop2, hits give low values 0.98 | locus YOL012C, strain htz1 1.29 | locus YOL147C, strain pex11, hits give low values 0.986 | locus YOR061W, strain CKA2, hits give low values 1.04 | locus YOR069W, strain VPS5, hits give low values 1 | locus YOR136W, strain idh2, hits give low values 0.98 | locus YOR144C, strain elg1, hits give low values 0.989 | locus YOR184W, strain ser1, hits give low values 1.03 | locus YOR316C, strain cot1, hits give low values 0.987 | locus YPL241C, strain CIN2, hits give low values 1.01 | locus YPR119W, strain clb2, hits give low values 0.983 | locus YPR141C, strain kar3, hits give low values 0.994 | locus YPR163C, strain tif3, hits give low values 0.989 | locus YPR167C, strain met16, hits give low values 0.978 | strain wtn01, hits give low values 1.01
